# SENP7 inh – blocks the human protease SENP7; recombinant SENP7, Z-RLRGG-aminoluciferin luminescence, 40 min; Q9BQF6; inhibition, % at 5 µM; actives 1.5% (n = 330,000); AID 434973;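 active = inhibition above about 50% at the single test dose, limit read from the data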
# SENP8 block-1 – SENP8 (human) protease inhibition | Q96LD8 | inhibition, % at 20 µM | recombinant SENP8, Nedd8 substrate fluorescence | actives 0.64% (n = 360,000); in the data active = inhibition mostly above about 40%, no sharp cut-off; inactive = mostly below about 27%
# Target sequence (Q96LD8 whole entry, looked up): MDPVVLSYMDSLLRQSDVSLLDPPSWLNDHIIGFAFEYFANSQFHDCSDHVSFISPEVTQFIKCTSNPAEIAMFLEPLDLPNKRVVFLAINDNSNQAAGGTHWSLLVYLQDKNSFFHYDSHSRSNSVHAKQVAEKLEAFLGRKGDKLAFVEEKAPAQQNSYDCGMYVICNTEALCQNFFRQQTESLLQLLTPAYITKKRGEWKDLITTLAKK
# HSP90 refold inh – blocks HSP90-mediated luciferase refolding in reticulocyte lysate. Rabbit reticulocyte lysate, luciferase refolding luminescence, 3 h. actives 0.91% (n = 290,000). inhibition, % at 5.6 µM. AID 1789;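 active = inhibition above the screen-wide mean plus 3 SD, computed separately per campaign, cut at about 16% in these data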;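 note: inhibitors lower the luminescence because luciferase stays unfolded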
# SENP8 block-2 – SENP8 protease inhibition; actives 1.2% (n = 330,000); Q96LD8; purified SENP8, Z-RLRGG-aminoluciferin cleavage, luminescence; AID 2540; inhibition, % at 10 µM; in the data active = inhibition above about 50%
# SENP6 block – inhibitors of human SENP6 protease. Q9GZR1. Recombinant SENP6 catalytic domain, aminoluciferin luminescence. inhibition, % at 10 µM. actives 1.8% (n = 330,000). AID 2599;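 active = inhibition above about 50% at the single tested dose, limit read from the data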
# SENP8 confirm – confirmation of human SENP8 protease inhibitors | actives 40% (n = 6,200) | shares compounds with SENP7 inh | inhibition, % at 12.5 µM | Recombinant SENP8, Z-RLRGG-aminoluciferin luminescence, 60 min;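 active = mean inhibition across replicates above about 50%, limit read from the data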
# SENP6 confirm – human SENP6 inhibition, confirmed | shares compounds with SENP7 inh | recombinant SENP6, Z-RLRGG-aminoluciferin luminescence | inhibition, % at 12.5 µM | actives 58% (n = 6,200) | AID 488915
# SENP7 conf – human SENP7 inhibition, confirmed. actives 69% (n = 6,200). recombinant SENP7, Z-RLRGG-aminoluciferin luminescence, 40 min. AID 488917. inhibition, % at 12.5 µM. shares compounds with SENP7 inh
# Casp3 select – caspase-3 inhibition (SENP selectivity assay); shares compounds with SENP7 inh; inhibition, % at 12.5 µM; purified caspase-3, Z-DEVD-aminoluciferin luminescence, 60 min; actives 60% (n = 6,200); AID 488918;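 active = mean inhibition above about 50%, limit read from the data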
# Target sequence (P42574 28-227 limits assumed): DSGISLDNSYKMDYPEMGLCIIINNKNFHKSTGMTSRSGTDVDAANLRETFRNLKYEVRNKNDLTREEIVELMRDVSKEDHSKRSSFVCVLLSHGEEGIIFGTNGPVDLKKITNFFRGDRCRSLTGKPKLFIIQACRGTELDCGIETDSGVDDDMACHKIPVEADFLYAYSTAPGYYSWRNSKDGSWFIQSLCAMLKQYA
# SENP luc ctr – counter-screen for SENP inhibitors: luminescence interference. shares compounds with SENP7 inh. Pre-incubated SENP8/Z-RLRGG-aminoluciferin, luciferase luminescence interference. inhibition, % at 12.5 µM. actives 39% (n = 6,200). AID 488919;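 active = mean inhibition above about 50% when retested at one dose, limit read from the data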
# Numbers stand for hits; - = inactive; . = no result given. A selection: hits, their analogues and other compounds. The true share with any hit is near 2.7%.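 Rule for the calls, unless noted: active = mean inhibition above about 50% in the one-dose retest (limit read from the data); inactive = the rest.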
SMILES,SENP7 inh,SENP8 block-1,HSP90 refold inh,SENP8 block-2,SENP6 block,SENP8 confirm,SENP6 confirm,SENP7 conf,Casp3 select,SENP luc ctr
Cc1cc([N+](=O)[O-])cc(/C=N\NC(=O)C2COc3ccccc3O2)c1O (configuration not stated),-,-,-,-,64,-,-,66,-,-
CCOc1ncccc1C(=O)Nc1cccc(-c2nc3cccnc3s2)c1,-,-,-,-,-,.,.,.,.,.
O=C(Nc1ccccc1)O/N=C/c1ccc(F)cc1,59,-,-,-,68,67,65,89,75,-
CC(=O)c1cc(O)c2ccccc2c1O,-,-,-,-,60,-,-,-,-,-
COc1c(Cl)cccc1-c1cn2ccc(C)cc2n1,94,-,-,84,90,90,91,100,90,-
Cn1cc(Cl)c(C(=O)N/N=C/c2ccc3c4c(cccc24)CC3)n1,53,-,-,-,-,-,-,-,-,-
COc1ccc(C)c2sc(=NC(=O)c3cccc(N4C(=O)CCC4=O)c3)n(C)c12,78,-,-,-,51,-,-,-,-,-
Cc1ccc(C(NC(N)=O)c2ccccc2C)cc1 (configuration not stated),-,-,-,-,-,.,.,.,.,.
CN1C(C(=O)Nc2ccc(C(=O)O)cc2)=C(O)c2ccccc2S1(=O)=O,-,-,.,-,-,.,.,.,.,.
Cc1ccn2c(c1)nc(=S)n2C(=O)c1ccccc1,76,-,-,-,60,-,52,76,-,-
COc1cccc(C(=O)Nc2ccc3c(C)cc(=O)oc3c2)c1,71,-,-,-,63,-,-,-,-,-
CCSc1nsc(NC(=O)Nc2ccccc2Cl)n1,.,-,.,.,.,.,.,.,.,.
O=c1oc2cc(OCc3ccc(C(F)(F)F)cc3)ccc2cc1-c1ccccn1,-,-,-,-,-,.,.,.,.,.
COc1ccc(/C=N\Nc2ccccn2)c(OC)c1,-,-,-,53.9,55.0,-,61.7,87.1,62.5,-
COc1cccc(C(=O)Nc2cc(Cl)c(O)c(Cl)c2)c1,59,-,-,55,71,64,64,89,85,68
CCC(c1nnnn1-c1ccc2c(c1)OCCO2)N1CCN(C(=O)c2ccco2)CC1 (configuration not stated),.,-,.,.,.,.,.,.,.,.
CCOC(=O)N1CCN(C(=O)CN(c2ccc(Oc3ccccc3)cc2)S(C)(=O)=O)CC1,-,-,-,-,-,.,.,.,.,.
COc1cc(NC(=O)c2cccc(Br)c2)nc(OC)n1,-,-,-,-,53.8,-,-,67.6,-,-
O=C(CN1CCCC1)Nc1ccc(Oc2ccc(NC(=O)CN3CCCC3)cc2)cc1,-,-,-,-,-,.,.,.,.,.
OCCN1CCN(C(=S)Nc2ccc(SC(F)F)cc2)CC1,-,-,-,-,-,.,.,.,.,.
Oc1ccc(/C=N/Nc2ncc(Br)cn2)c(O)c1,72,-,-,58,86,73,73,90,70,75
O=C(CSc1nnc(CNC(=O)c2ccccc2)o1)NCc1ccco1,-,-,-,-,-,.,.,.,.,.
O=C(Nc1ccc(OCc2ccccc2)cc1)c1cccc([N+](=O)[O-])c1,56,-,-,-,-,-,-,-,-,-
CCCCNC(=O)c1ccccc1Cl,-,-,-,-,-,.,.,.,.,.
Cc1cccc(/C=N/Nc2nncc3ccccc23)c1,95.6,-,-,90.0,91.6,73.9,94.1,102.2,94.3,-
SMILES,SENP7 inh,SENP8 block-1,HSP90 refold inh,SENP8 block-2,SENP6 block,SENP8 confirm,SENP6 confirm,SENP7 conf,Casp3 select,SENP luc ctr
Cc1cccc2c1-c1sc(C(=O)Nc3nccs3)cc1CO2,67,-,-,-,-,-,-,-,-,-
NC(=O)N/N=C/c1cc(Br)ccc1OCC(=O)NCc1ccccc1,-,-,-,-,-,.,.,.,.,.
CCC(C)N(C(=O)COC(=O)C1CCN(S(=O)(=O)c2ccc(C)c(C)c2)CC1)C1CCS(=O)(=O)C1 (configuration not stated),-,-,.,-,-,.,.,.,.,.
CCCc1cc(=O)oc2cc(OCc3nn[nH]n3)ccc12,-,-,-,-,-,.,.,.,.,.
Cc1oncc1C(=O)Nc1ccc(C(F)(F)F)cc1,76,-,-,68,78,-,67,94,76,63
C1=C(c2ccccc2)Nc2nnnn2C1c1cccs1 (configuration not stated),-,-,-,-,-,.,.,.,.,.
CCS/C(N)=N/N=C/c1cc(C)ccc1O,51.2,-,-,-,70.6,62.4,62.1,87.2,61.8,-
COc1cc(OC)cc(C(=O)Nc2ccc3c(c2)CCCN3C(=O)c2cccs2)c1,-,-,-,-,-,.,.,.,.,.
Cc1nn(CCc2n[nH]c(=S)n2C)c(C)c1Br,-,-,-,-,-,.,.,.,.,.
Cc1ccnc(SC2CC(=O)N(c3ccc(Cl)cc3)C2=O)n1 (configuration not stated),-,-,-,-,-,.,.,.,.,.
CCCCCN1C=CC=C/C1=C\C=C(C#N)C#N,-,-,-,-,-,.,.,.,.,.
CC(OC(=O)Cn1[nH]c(=O)c2ccccc2c1=O)C(=O)Nc1ccc(F)cc1 (configuration not stated),-,-,.,-,-,.,.,.,.,.
Cc1ccc(OCC(O)CNS(=O)(=O)c2ccccc2C(=O)O)cc1 (configuration not stated),-,-,-,-,-,.,.,.,.,.
CSc1nc2sc3c(c2c(=O)n1C)CCC3,-,-,-,-,-,.,.,.,.,.
O=C(COc1cc2oc(=O)c3c(c2cc1Cl)CCC3)Nc1cccnc1,67,-,-,-,-,-,-,-,-,-
O=c1[nH]ncc(N/N=C\c2ccc(O)cc2O)c1Cl,65,-,-,63,69,66,64,87,81,62
O=C(N/N=C\C=C\c1ccc2c(c1)OCO2)c1ccc(F)cc1,-,-,-,-,-,.,.,.,.,.
Cc1nc2nc(-c3cccs3)[nH]c2cc1Br,90,-,.,90,91,92,92,99,93,-
CC1CCCN(C(=O)c2ccc(-c3ccccc3Cl)o2)C1 (configuration not stated),-,-,.,-,50,-,-,59,-,-
COc1ccc(Nc2ncccc2C(=O)O)cc1,-,-,-,-,57,-,-,76,81,63
CCCCN1C(=O)c2ccc(C(=O)OCC(=O)NCCc3ccc(S(N)(=O)=O)cc3)cc2C1=O,-,-,.,-,-,.,.,.,.,.
O=C(Nc1ccc(-c2nnc(-c3ccccc3)o2)cc1)C(F)(F)F,91,-,-,66,76,-,-,-,-,-
CCNc1nc(-c2ccc(Cl)cc2)cs1,62,-,-,72,85,-,71,94,60,69
O=C(Nc1ccon1)c1ccc2c(c1)OCO2,-,-,-,-,-,.,.,.,.,.

# Screens as filed in PubChem.
